Measurements: the supplement of paper PMC10849652
The full data set covers some 8,800 targets. This sample favours those with a hit. About 0.5% of all pairs of compound and target were hits.

Assays:
Assay in all cases: log2 fold change, soluble protein after heating vs DMSO (PISA); higher = thermal stabilisation; K562 lysate, 10 uM; active = over 0.2 and 3.5 SD of the protein, either way, in both replicates (recomputed)
erlotinib = compound: C#Cc1cccc(Nc2ncnc3cc(OCCOC)c(OCCOC)cc23)c1 [erlotinib]
Outline: (§1)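 Following dounce homogenisation of K562 pellets in PBS pH 7.4 with 1 mM MgCl2, crude extract at 1 mg/mL protein was incubated for 30 min with 10 μM compound. Aliquots were then heated for 3 min over 48°C-58°C and pooled, NP-40 was added to 0.5% at 4°C, and soluble protein was recovered as the supernatant at 21,000xg for 90 min. Channel-sum-equalised TMTpro 16plex LC-MS/MS quantified this protein. Each value, from duplicates, is a log-two fold change in thermal stability relative to solvent controls.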

[1] = compound: C/C(=N\NC(=O)C1=CC(=CC=C1)S(=O)(=O)N2CCOCC2)/C3=C(C=CC(=C3)Cl)O
Outline: as §1

[2] = compound: C1=CC(=CC=C1C2=NC3=C(N2)C=C(C=C3)C(=O)N)OC4=CC=C(C=C4)Cl
Outline: as §1

[3] = compound: C1=CC2=C(C=CC(=C2)/C=C\3/C(=O)NC(=NCC4=CC=CS4)S3)N=C1
Outline: as §1

[4] = compound: C1=CC2=NC=CN=C2C=C1/C=C/3\C(=O)NC(=O)S3
Outline: as §1

[5] = compound: C1=CC=C(C=C1)C2=NC(=C(N2)C3=CC=NC=C3)C4=CC(=C(C=C4)Cl)O
Outline: as §1

[6] = compound: C1=CC=C2C(=C1)C3=NNC4=CC=CC(=C43)C2=O
Outline: as §1

[7] = compound: C1CCN(C1)C(=O)NC2=CC=CC(=C2)NC3=NC=C(C(=N3)NCCC4=CN=CN4)Br
Outline: as §1

[8] = compound: C1CN(CCC1(CC2=CC=C(C=C2)Cl)N)C3=NC=NC4=C3C=CN4
Outline: as §1

IRAK-1-4 Inhibitor I = compound: C1COCCN1CCN2C3=CC=CC=C3N=C2NC(=O)C4=CC(=CC=C4)[N+](=O)[O-] [IRAK-1-4 Inhibitor I]
Outline: as §1

ibrutinib = compound: C=CC(=O)N1CCC[C@@H](n2nc(-c3ccc(Oc4ccccc4)cc3)c3c(N)ncnc32)C1 [ibrutinib]
Outline: as §1

[9] = compound: CC(=O)c1cnc2ccc(-c3cc(Cl)c(O)c(Cl)c3)nc2c1N[C@H]1CC[C@H](CN(C)C)CC1
Outline: as §1

ralimetinib = compound: CC(C)(C)Cn1c(N)nc2ccc(-c3[nH]c(C(C)(C)C)nc3-c3ccc(F)cc3)nc21 [ralimetinib]
Outline: as §1

[10] = compound: CC(C)(O)CC(=O)NCCn1ccc2ncnc(Nc3ccc(Oc4cccc(C(F)(F)F)c4)c(Cl)c3)c21
Outline: as §1

[11] = compound: CC(C)C1=C2N=C(C=C(N2N=C1)NCC3=CC=CC=C3)NCCCCCCN
Outline: as §1

[12] = compound: CC1=C(C(CC(=O)N1)C2=CC=C(C=C2)C(F)(F)F)C(=O)NC3=C(C=C4C(=C3)C=NN4)F
Outline: as §1

[13] = compound: CC1=C(C2=C(C=C1)C(=O)C3=CC=CC=C3N2CCCN)C
Outline: as §1

[14] = compound: CC1=C(C=C(C=C1)NC(=O)C2=CC(=CC=C2)C(C)(C)C#N)NC3=CC4=C(C=C3)N=CN(C4=O)C
Outline: as §1

[15] = compound: CC1=C(C=C(C=C1)NC(=O)C2=CC(=CC=C2)N(C)C)NC(=O)C3=CC=C(C=C3)O
Outline: as §1

[16] = compound: CC1=CC=C(C=C1)SC2=C3C=C(SC3=CN=C2)C(=O)N
Outline: as §1

Measured: log2 fold change

PI4KB (UniProt Q9UBF8)
inactive: erlotinib 0.017 | [1] -0.108 | [2] -0.011 | [3] 0.038 | [4] 0.173 | [5] 0.011 | [6] 0.193 | [7] 0.01 | [8] -0.065 | IRAK-1-4 Inhibitor I -0.003 | ibrutinib -0.044 | [9] 0.208 | ralimetinib 0.021 | [10] -0.021 | [11] -0.004 | [12] -0.015 | [13] -0.018 | [14] 0.022 | [15] 0 | [16] 0.012

POLB (UniProt P06746)
inactive: erlotinib 0.012 | [1] 0.009 | [2] 0.075 | [3] 0.069 | [4] -0.022 | [5] 0.019 | [6] -0.061 | [7] -0.019 | [8] 0.026 | IRAK-1-4 Inhibitor I -0.062 | ibrutinib -0.011 | [9] -0.003 | ralimetinib 0.068 | [10] -0.042 | [11] 0.083 | [12] 0.017 | [13] -0.006 | [14] -0.027 | [15] -0.034 | [16] -0.003

PFKFB2 (UniProt O60825)
inactive: erlotinib -0.007 | [1] -0.012 | [2] 0.03 | [3] -0.004 | [4] 0.005 | [5] -0.02 | [6] 0.02 | [7] -0.004 | [8] 0.002 | IRAK-1-4 Inhibitor I -0.001 | ibrutinib -0.007 | [9] -0.014 | ralimetinib 0.035 | [10] -0.017 | [11] -0.016 | [12] 0.006 | [13] -0.001 | [14] -0.013 | [15] -0.011 | [16] -0.001

PPP1R8 (UniProt Q12972)
Chain of UniProt Q12972 (Q12972 whole entry, looked up): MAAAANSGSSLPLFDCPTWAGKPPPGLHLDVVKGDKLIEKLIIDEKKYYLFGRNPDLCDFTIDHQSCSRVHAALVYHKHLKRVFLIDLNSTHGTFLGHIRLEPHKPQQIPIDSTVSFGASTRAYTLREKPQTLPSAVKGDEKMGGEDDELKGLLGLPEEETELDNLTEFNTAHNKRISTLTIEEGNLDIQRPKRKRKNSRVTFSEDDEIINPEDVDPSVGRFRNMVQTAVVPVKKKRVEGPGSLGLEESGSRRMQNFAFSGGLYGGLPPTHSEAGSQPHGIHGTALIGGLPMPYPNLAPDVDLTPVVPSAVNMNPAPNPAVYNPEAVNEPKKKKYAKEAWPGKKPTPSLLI
inactive: erlotinib 0.002 | [1] -0.032 | [2] 0.029 | [3] 0.002 | [4] -0.012 | [5] 0.008 | [6] 0.007 | [7] -0.009 | [8] 0.02 | IRAK-1-4 Inhibitor I 0.008 | ibrutinib -0.029 | [9] -0.026 | ralimetinib -0.039 | [10] -0.031 | [11] 0.011 | [12] -0.011 | [13] -0.034 | [14] 0.002 | [15] -0.036 | [16] -0.028

PHOSPHO2 (UniProt Q8TCD6)
inactive: erlotinib -0.018 | [1] -0.225 | [2] 0.046 | [3] -0.032 | [4] -0.027 | [5] -0.002 | [6] 0.072 | [7] 0.224 | [8] -0.16 | IRAK-1-4 Inhibitor I -0.014 | ibrutinib -0.01 | [9] 0.039 | ralimetinib 0.003 | [10] 0.035 | [11] 0.012 | [12] -0.017 | [13] 0.018 | [14] 0.006 | [15] 0.048 | [16] 0.056

PLK1 (UniProt P53350)
Chain of UniProt P53350 (P53350 whole entry, looked up): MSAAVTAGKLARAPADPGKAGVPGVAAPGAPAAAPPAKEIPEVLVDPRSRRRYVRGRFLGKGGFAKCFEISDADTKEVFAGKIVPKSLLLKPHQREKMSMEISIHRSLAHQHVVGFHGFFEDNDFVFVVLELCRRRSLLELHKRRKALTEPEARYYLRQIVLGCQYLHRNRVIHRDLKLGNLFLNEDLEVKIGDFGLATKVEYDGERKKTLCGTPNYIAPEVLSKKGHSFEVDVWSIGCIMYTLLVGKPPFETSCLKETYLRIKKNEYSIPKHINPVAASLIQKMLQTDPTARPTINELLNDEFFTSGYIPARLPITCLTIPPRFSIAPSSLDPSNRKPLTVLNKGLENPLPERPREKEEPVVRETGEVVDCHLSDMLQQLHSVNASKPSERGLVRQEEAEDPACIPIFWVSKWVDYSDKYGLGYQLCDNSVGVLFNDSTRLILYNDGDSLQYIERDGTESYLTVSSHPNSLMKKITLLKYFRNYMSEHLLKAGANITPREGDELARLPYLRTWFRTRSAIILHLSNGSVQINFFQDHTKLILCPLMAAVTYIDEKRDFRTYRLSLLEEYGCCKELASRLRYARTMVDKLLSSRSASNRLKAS
inactive: erlotinib 0.006 | [1] -0.032 | [2] -0.013 | [3] 0.077 | [4] -0.092 | [5] 0 | [6] -0.147 | [7] -0.069 | [8] 0.143 | IRAK-1-4 Inhibitor I -0.141 | ibrutinib -0.004 | [9] 0.069 | ralimetinib 0.009 | [10] 0.015 | [11] 0.068 | [12] 0.022 | [13] -0.019 | [14] 0.032 | [15] 0.036 | [16] -0.014

PGLS (UniProt O95336)
Chain of UniProt O95336 (O95336 whole entry, looked up): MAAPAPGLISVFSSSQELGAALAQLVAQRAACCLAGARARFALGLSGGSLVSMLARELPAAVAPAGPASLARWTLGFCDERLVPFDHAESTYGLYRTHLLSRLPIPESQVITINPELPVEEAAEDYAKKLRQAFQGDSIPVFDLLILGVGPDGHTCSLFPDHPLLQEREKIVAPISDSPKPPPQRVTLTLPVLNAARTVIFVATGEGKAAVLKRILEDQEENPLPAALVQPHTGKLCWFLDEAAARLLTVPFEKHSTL
inactive: erlotinib -0.019 | [1] -0.026 | [2] -0.08 | [3] -0.039 | [4] -0.039 | [5] -0.077 | [6] -0.04 | [7] -0.112 | [8] 0.025 | IRAK-1-4 Inhibitor I -0.043 | ibrutinib 0.012 | [9] -0.08 | ralimetinib 0.06 | [10] 0.008 | [11] 0.001 | [12] -0.012 | [13] -0.075 | [14] 0.038 | [15] -0.003 | [16] 0.077

PHKG2 (UniProt P15735)
Chain of UniProt P15735 (P15735 whole entry, looked up): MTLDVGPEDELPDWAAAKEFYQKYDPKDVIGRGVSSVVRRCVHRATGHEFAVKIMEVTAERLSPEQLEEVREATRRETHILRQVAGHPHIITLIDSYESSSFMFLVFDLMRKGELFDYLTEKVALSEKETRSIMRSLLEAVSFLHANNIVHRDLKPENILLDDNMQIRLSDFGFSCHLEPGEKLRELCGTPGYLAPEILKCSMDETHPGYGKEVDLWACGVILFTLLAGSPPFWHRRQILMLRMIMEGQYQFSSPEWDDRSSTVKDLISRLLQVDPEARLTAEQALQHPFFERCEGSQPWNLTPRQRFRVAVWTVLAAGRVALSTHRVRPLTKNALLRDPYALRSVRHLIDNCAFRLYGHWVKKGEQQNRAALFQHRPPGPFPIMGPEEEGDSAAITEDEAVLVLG
inactive: erlotinib -0.106 | [1] 0.062 | [2] 0.04 | [3] 0.075 | [4] 0.104 | [5] 0.022 | [6] 0.231 | [7] 0.045 | [8] -0.011 | IRAK-1-4 Inhibitor I 0.036 | ibrutinib -0.099 | [9] 0.168 | ralimetinib 0.003 | [10] -0.011 | [11] 0.03 | [12] -0.029 | [13] -0.018 | [14] -0.018 | [15] -0.004 | [16] -0.027

PRMT5 (UniProt O14744)
Chain of UniProt O14744 (O14744 whole entry, looked up): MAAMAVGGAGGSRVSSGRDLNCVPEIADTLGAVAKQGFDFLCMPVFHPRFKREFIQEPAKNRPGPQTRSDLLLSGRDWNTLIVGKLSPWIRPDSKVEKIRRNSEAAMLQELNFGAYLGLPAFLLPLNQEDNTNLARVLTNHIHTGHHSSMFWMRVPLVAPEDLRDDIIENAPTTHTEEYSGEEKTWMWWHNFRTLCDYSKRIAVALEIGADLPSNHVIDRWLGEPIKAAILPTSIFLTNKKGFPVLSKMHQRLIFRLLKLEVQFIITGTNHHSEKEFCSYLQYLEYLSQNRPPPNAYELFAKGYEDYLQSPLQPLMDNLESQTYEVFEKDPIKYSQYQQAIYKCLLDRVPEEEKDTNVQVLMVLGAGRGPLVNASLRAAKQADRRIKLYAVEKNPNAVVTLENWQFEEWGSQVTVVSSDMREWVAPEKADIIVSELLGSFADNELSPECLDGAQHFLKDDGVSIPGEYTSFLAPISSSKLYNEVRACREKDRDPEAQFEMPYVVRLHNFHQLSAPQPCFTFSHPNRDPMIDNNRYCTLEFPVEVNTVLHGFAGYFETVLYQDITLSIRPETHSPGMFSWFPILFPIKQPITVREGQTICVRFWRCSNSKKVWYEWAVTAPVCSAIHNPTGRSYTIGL
inactive: erlotinib 0.002 | [1] 0 | [2] 0.032 | [3] 0.006 | [4] 0.007 | [5] 0.017 | [6] 0.017 | [7] 0.012 | [8] 0.019 | IRAK-1-4 Inhibitor I 0.003 | ibrutinib 0.004 | [9] -0.002 | ralimetinib -0.015 | [10] 0.004 | [11] -0.004 | [12] -0.015 | [13] -0.008 | [14] 0.001 | [15] -0.01 | [16] 0.022

POLR2B (UniProt P30876)
inactive: erlotinib 0.031 | [1] 0.019 | [2] -0.014 | [3] 0.012 | [4] -0.016 | [5] -0.008 | [6] -0.024 | [7] 0.002 | [8] -0.004 | IRAK-1-4 Inhibitor I -0.007 | ibrutinib -0.011 | [9] -0.017 | ralimetinib 0.025 | [10] -0.018 | [11] 0.005 | [12] 0.029 | [13] -0.031 | [14] -0.014 | [15] 0.028 | [16] 0.032

PDE4DIP isoform 4 (UniProt Q5VU43)
Chain of UniProt Q5VU43 (Q5VU43 whole entry, looked up): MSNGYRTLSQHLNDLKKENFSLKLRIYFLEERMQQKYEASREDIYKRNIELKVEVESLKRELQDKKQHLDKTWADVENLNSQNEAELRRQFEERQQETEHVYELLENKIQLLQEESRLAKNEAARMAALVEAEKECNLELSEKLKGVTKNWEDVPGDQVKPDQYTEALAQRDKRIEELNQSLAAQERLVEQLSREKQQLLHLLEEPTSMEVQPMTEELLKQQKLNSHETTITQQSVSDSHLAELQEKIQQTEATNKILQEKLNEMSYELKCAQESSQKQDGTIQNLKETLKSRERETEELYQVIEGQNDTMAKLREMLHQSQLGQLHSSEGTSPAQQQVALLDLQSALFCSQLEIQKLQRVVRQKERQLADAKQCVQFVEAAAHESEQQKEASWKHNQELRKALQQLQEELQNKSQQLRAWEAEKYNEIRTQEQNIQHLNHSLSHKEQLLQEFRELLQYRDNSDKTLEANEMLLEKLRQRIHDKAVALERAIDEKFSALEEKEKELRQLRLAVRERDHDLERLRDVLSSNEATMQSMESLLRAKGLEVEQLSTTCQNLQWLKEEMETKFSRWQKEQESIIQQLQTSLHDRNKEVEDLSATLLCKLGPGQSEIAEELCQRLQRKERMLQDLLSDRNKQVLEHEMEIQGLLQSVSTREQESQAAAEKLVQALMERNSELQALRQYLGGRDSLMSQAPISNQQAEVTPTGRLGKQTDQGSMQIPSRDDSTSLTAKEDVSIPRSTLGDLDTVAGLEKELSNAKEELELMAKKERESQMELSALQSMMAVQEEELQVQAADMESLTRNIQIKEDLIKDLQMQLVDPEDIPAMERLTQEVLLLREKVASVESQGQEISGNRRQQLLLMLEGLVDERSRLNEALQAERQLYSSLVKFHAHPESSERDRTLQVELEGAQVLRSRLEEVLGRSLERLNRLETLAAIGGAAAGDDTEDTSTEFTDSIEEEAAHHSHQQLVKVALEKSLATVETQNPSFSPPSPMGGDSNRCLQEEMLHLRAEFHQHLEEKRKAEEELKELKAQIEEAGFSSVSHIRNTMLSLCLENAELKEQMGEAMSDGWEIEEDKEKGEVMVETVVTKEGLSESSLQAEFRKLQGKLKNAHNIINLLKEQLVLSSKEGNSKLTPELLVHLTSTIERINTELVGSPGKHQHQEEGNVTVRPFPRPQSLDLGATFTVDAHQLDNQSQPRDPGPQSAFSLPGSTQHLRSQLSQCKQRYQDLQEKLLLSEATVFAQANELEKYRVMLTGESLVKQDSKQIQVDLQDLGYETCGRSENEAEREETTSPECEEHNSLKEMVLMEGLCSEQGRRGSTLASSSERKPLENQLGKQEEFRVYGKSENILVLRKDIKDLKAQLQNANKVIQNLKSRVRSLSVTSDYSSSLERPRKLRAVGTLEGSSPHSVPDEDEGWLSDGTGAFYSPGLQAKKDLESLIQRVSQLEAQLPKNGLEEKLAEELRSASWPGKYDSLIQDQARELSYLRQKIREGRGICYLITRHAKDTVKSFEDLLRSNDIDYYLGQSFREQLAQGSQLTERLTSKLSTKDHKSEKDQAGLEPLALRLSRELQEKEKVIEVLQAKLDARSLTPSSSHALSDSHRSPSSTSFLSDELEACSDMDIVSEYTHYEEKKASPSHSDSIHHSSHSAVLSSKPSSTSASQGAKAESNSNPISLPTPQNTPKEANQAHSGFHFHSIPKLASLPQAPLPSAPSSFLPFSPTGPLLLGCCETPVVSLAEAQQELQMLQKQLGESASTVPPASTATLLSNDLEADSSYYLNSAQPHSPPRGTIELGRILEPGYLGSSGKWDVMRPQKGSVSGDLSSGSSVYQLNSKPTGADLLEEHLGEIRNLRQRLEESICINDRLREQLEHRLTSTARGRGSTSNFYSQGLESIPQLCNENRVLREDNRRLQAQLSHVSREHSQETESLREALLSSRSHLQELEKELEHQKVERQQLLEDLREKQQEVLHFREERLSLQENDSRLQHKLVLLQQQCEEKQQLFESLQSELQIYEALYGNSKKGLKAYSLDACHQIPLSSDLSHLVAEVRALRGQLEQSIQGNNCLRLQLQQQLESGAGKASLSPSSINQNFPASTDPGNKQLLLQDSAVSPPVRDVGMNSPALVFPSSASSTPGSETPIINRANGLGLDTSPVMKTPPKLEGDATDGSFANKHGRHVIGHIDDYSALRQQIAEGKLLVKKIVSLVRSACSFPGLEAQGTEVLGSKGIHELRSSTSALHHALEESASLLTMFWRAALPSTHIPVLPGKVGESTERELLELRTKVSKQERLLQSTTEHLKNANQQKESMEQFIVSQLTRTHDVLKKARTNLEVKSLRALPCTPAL
inactive: erlotinib 0.002 | [1] -0.026 | [2] 0.017 | [3] 0.004 | [4] -0.004 | [5] 0 | [6] -0.111 | [7] -0.009 | [8] 0.055 | IRAK-1-4 Inhibitor I 0.024 | ibrutinib 0.249 | [9] -0.021 | ralimetinib 0.02 | [10] -0.03 | [11] -0.061 | [12] -0.032 | [13] 0.006 | [14] 0.054 | [15] -0.033 | [16] 0.017

PCBP2 (UniProt H3BRU6)
inactive: erlotinib 0.094 | [1] -0.272 | [2] 0.166 | [3] 0.061 | [4] -0.057 | [5] -0.034 | [6] -0.15 | [7] -0.196 | [8] -0.096 | IRAK-1-4 Inhibitor I 0.009 | ibrutinib 0.046 | [9] 0.016 | ralimetinib 0.031 | [10] -0.018 | [11] -0.036 | [12] -0.055 | [13] 0.001 | [14] 0.141 | [15] 0.039 | [16] -0.031

PHKB isoform 3 (UniProt Q93100)
inactive: erlotinib -0.053 | [1] -0.049 | [2] 0 | [3] 0.044 | [4] 0.082 | [5] 0.036 | [6] 0.142 | [7] 0.038 | [8] 0.01 | IRAK-1-4 Inhibitor I 0.006 | ibrutinib -0.004 | [9] 0.071 | ralimetinib 0.008 | [10] -0.052 | [11] -0.003 | [12] 0.008 | [13] -0.069 | [14] -0.019 | [15] 0.022 | [16] -0.049

PEF1 (UniProt Q9UBV8)
Chain of UniProt Q9UBV8 (Q9UBV8 whole entry, looked up): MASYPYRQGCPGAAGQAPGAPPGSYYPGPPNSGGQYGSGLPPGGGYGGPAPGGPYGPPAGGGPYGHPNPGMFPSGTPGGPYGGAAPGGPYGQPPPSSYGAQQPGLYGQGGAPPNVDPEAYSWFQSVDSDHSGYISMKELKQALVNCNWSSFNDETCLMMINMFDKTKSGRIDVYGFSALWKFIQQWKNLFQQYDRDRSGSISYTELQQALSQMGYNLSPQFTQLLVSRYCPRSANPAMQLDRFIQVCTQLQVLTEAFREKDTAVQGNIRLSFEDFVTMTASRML
inactive: erlotinib -0.01 | [1] 0.012 | [2] -0.014 | [3] -0.001 | [4] -0.039 | [5] -0.012 | [6] -0.021 | [7] -0.016 | [8] 0.056 | IRAK-1-4 Inhibitor I 0.025 | ibrutinib 0.009 | [9] -0.021 | ralimetinib -0.034 | [10] -0.036 | [11] -0.029 | [12] -0.025 | [13] -0.004 | [14] 0.021 | [15] 0.01 | [16] -0.01

POGK (UniProt Q9P215)
inactive: erlotinib 0.052 | [1] 0.053 | [2] 0.034 | [3] -0.059 | [4] -0.023 | [5] 0.104 | [6] -0.03 | [7] 0 | [8] 0.022 | IRAK-1-4 Inhibitor I 0.025 | ibrutinib 0.051 | [9] -0.012 | ralimetinib 0.04 | [10] -0.026 | [11] -0.012 | [12] 0.018 | [13] 0.04 | [14] 0.01 | [15] -0.047 | [16] 0.027

PTMA (UniProt P06454)
Chain of UniProt P06454 (P06454 whole entry, looked up): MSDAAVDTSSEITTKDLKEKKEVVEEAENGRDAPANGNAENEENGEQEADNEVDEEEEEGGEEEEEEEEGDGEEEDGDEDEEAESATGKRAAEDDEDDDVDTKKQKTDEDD
inactive: erlotinib -0.002 | [1] 0.062 | [2] 0.067 | [3] -0.013 | [4] -0.002 | [5] 0.01 | [6] -0.017 | [7] -0.009 | [8] -0.017 | IRAK-1-4 Inhibitor I -0.037 | ibrutinib 0.015 | [9] 0.028 | ralimetinib -0.121 | [10] 0.009 | [11] 0.004 | [12] -0.068 | [13] 0.006 | [14] 0.023 | [15] -0.015 | [16] 0.002
